In article PMC7862700, “An all-to-all approach to the identification of sequence-specific readers for epigenetic DNA modifications on cytosine”:

How the values were obtained:
Test in all cases: DAPPL (digital affinity profiling via proximity ligation, sequencing); 10 mM Tris-HCl pH 7.5, 50 mM NaCl, 1 mM DTT, 4% glycerol, room temperature, 30 min; GST-TFs on glutathione beads, 16-mer random dsDNA library, 0.1% formaldehyde crosslink after washing; high values mean tight binding
Conditions in all cases: protein: recombinant; tags: N-terminal GST; dsDNA, one strand shown
[1] = target: T1, FLI1 (Homo sapiens, UniProt Q01543 1-452)
T1 sequence: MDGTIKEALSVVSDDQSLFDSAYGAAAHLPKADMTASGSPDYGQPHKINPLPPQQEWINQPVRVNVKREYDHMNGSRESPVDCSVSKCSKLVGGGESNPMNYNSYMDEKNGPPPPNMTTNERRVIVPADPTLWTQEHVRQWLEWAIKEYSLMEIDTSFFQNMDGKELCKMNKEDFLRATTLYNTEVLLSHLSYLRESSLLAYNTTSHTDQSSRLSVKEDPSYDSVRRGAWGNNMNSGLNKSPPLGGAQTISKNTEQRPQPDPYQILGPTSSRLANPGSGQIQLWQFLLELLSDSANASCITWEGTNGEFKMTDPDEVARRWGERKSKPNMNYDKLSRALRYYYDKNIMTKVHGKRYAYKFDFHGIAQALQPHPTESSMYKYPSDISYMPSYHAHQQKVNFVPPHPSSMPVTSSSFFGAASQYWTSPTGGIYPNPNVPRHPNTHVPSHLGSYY
Summary of the method: (§1)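 Human transcription factors were made in yeast as GST fusions, captured on glutathione beads and barcoded with DNA. With a tag-only sample included, the pool was incubated with 200 nmole of a random double-stranded 16-mer DNA library in Tris/NaCl/DTT/glycerol buffer at room temperature for 30 min, then crosslinked with 0.1% formaldehyde after washing, ligated by proximity, amplified and sequenced. For binding signal, each hexamer's read frequency for a factor is divided by its frequency for the tag-only sample.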

[2] = target: T2, ELK1 (Homo sapiens, UniProt P19419 1-428)
T2 sequence: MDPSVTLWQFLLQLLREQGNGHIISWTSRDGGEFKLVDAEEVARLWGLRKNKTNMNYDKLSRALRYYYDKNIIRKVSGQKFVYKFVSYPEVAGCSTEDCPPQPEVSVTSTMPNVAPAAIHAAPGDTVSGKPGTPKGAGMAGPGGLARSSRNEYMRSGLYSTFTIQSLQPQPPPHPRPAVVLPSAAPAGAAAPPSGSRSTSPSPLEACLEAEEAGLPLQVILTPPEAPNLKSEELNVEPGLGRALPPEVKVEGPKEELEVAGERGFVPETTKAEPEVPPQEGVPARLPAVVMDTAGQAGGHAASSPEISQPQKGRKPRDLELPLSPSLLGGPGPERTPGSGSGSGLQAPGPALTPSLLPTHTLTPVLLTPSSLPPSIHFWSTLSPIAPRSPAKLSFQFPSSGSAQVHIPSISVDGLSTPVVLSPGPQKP
Summary of the method: as §1

[3] = target: T3, GABPA (Homo sapiens, UniProt Q06546 1-454)
T3 sequence: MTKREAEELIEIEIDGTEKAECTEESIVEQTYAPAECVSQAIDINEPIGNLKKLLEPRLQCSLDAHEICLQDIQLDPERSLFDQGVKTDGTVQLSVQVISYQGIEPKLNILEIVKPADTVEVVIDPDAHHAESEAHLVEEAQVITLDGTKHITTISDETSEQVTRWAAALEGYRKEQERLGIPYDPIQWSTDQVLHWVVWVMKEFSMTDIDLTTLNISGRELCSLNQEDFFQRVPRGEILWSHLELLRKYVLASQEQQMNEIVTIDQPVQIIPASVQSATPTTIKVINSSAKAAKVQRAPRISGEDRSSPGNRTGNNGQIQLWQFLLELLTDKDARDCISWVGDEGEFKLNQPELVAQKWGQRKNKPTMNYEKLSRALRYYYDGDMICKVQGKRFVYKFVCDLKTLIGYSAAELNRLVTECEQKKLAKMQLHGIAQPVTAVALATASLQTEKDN
Summary of the method: as §1

[4] = target: T4, ERG (Homo sapiens, UniProt P11308 1-479)
T4 sequence: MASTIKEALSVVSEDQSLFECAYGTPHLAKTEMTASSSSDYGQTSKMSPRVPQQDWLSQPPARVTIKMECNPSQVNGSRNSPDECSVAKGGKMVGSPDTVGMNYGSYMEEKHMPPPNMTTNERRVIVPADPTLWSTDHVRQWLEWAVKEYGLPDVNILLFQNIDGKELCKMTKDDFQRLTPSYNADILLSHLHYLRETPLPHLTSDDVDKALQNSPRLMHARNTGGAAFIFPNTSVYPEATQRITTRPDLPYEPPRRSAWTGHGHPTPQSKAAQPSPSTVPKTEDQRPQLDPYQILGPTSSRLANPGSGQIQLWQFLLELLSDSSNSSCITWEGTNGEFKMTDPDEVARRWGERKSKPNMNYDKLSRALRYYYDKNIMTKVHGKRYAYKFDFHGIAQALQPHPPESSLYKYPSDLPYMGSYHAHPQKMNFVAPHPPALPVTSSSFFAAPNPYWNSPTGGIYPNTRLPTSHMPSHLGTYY
Summary of the method: as §1

[5] = target: ELF1 (Homo sapiens, UniProt P32519 1-619)
Summary of the method: as §1

[6] = target: T5, EHF (Homo sapiens, UniProt Q9NZC4 1-300)
T5 sequence: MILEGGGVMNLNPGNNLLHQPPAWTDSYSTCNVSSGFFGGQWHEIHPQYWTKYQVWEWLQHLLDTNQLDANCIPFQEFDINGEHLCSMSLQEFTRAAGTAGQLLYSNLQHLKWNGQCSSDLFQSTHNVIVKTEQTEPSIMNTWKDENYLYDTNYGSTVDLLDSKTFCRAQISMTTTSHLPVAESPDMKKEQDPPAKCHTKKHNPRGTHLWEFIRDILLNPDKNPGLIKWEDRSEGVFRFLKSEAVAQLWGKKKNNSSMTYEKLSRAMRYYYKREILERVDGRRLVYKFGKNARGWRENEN
Summary of the method: as §1

[7] = target: SPIB (Homo sapiens, UniProt Q01892 1-262)
Summary of the method: as §1

[8] = target: T6, ELK3 (Homo sapiens, UniProt P41970 1-407)
T6 sequence: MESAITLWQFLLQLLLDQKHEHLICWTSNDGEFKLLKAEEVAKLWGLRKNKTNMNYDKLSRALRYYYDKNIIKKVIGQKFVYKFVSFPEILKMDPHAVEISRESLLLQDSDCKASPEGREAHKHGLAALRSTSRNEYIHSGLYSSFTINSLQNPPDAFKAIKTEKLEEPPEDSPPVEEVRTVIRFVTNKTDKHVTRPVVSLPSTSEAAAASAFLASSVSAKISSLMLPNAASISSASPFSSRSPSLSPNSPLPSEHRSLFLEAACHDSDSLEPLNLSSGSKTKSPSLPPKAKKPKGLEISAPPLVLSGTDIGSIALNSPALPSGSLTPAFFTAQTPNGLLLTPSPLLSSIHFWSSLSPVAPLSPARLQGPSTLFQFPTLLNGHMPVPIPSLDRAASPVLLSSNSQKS
Summary of the method: as §1

[9] = target: SPI1 (Homo sapiens, UniProt P17947 1-270)
Summary of the method: as §1

ELF1, sequence (P32519 whole entry): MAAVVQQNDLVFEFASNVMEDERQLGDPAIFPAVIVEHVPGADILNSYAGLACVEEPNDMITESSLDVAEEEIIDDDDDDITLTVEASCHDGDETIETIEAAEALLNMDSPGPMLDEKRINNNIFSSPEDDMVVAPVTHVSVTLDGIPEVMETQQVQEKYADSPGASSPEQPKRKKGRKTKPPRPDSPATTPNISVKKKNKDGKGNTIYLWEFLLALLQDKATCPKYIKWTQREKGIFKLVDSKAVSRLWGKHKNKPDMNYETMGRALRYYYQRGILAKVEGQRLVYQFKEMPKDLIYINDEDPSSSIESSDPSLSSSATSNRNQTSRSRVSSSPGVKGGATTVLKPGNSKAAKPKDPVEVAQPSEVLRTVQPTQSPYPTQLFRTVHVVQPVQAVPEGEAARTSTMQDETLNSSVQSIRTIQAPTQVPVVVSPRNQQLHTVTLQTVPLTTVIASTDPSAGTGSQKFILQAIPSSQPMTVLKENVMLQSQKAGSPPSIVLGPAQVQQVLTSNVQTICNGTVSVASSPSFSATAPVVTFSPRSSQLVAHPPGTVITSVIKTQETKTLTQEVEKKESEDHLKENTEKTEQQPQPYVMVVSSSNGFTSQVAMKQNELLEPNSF
SPIB, sequence (Q01892 whole entry): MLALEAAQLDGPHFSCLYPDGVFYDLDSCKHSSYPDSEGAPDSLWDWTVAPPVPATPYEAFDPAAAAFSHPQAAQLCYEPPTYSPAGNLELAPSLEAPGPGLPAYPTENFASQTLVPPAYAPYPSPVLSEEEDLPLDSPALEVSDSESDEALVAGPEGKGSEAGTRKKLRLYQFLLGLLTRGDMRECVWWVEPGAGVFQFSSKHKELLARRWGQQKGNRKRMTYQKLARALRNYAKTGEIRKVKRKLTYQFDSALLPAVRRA

Sequence	binding signal [1]	binding signal [2]	binding signal [3]	binding signal [4]	binding signal [5]	binding signal [6]	binding signal [7]	binding signal [8]	binding signal [9]
CGAGCA	1.17 fold enrichment (6-mer frequency, TF over GST control)	1.18 fold enrichment (6-mer frequency, TF over GST control)	1.18 fold enrichment (6-mer frequency, TF over GST control)	1.13 fold enrichment (6-mer frequency, TF over GST control)	1.14 fold enrichment (6-mer frequency, TF over GST control)	1.05 fold enrichment (6-mer frequency, TF over GST control)	1.16 fold enrichment (6-mer frequency, TF over GST control)	1.14 fold enrichment (6-mer frequency, TF over GST control)	
TAGCAG	1.07 fold enrichment (6-mer frequency, TF over GST control)	1.08 fold enrichment (6-mer frequency, TF over GST control)	1.03 fold enrichment (6-mer frequency, TF over GST control)	1.11 fold enrichment (6-mer frequency, TF over GST control)	1.09 fold enrichment (6-mer frequency, TF over GST control)	1 fold enrichment (6-mer frequency, TF over GST control)		1.19 fold enrichment (6-mer frequency, TF over GST control)	1 fold enrichment (6-mer frequency, TF over GST control)
CAAGAA	1.03 fold enrichment (6-mer frequency, TF over GST control)	1.11 fold enrichment (6-mer frequency, TF over GST control)	1.02 fold enrichment (6-mer frequency, TF over GST control)	1.11 fold enrichment (6-mer frequency, TF over GST control)	1.03 fold enrichment (6-mer frequency, TF over GST control)	1.04 fold enrichment (6-mer frequency, TF over GST control)		1.06 fold enrichment (6-mer frequency, TF over GST control)	1.06 fold enrichment (6-mer frequency, TF over GST control)
GCCCCC	1.06 fold enrichment (6-mer frequency, TF over GST control)	1.02 fold enrichment (6-mer frequency, TF over GST control)	1.15 fold enrichment (6-mer frequency, TF over GST control)	1.03 fold enrichment (6-mer frequency, TF over GST control)	1.15 fold enrichment (6-mer frequency, TF over GST control)	1.13 fold enrichment (6-mer frequency, TF over GST control)		1.06 fold enrichment (6-mer frequency, TF over GST control)	1.12 fold enrichment (6-mer frequency, TF over GST control)
TTGCGC	1.23 fold enrichment (6-mer frequency, TF over GST control)	1.17 fold enrichment (6-mer frequency, TF over GST control)	1.1 fold enrichment (6-mer frequency, TF over GST control)	1.02 fold enrichment (6-mer frequency, TF over GST control)	1.1 fold enrichment (6-mer frequency, TF over GST control)	1.12 fold enrichment (6-mer frequency, TF over GST control)		1.04 fold enrichment (6-mer frequency, TF over GST control)	1.06 fold enrichment (6-mer frequency, TF over GST control)
CGGTCT	1.24 fold enrichment (6-mer frequency, TF over GST control)	1.15 fold enrichment (6-mer frequency, TF over GST control)	1.1 fold enrichment (6-mer frequency, TF over GST control)	1.18 fold enrichment (6-mer frequency, TF over GST control)	1.15 fold enrichment (6-mer frequency, TF over GST control)	1.15 fold enrichment (6-mer frequency, TF over GST control)	1.16 fold enrichment (6-mer frequency, TF over GST control)	1.18 fold enrichment (6-mer frequency, TF over GST control)	1.13 fold enrichment (6-mer frequency, TF over GST control)
ATCGCA	1.07 fold enrichment (6-mer frequency, TF over GST control)	1.07 fold enrichment (6-mer frequency, TF over GST control)	1.1 fold enrichment (6-mer frequency, TF over GST control)	1.03 fold enrichment (6-mer frequency, TF over GST control)	1.08 fold enrichment (6-mer frequency, TF over GST control)	1.02 fold enrichment (6-mer frequency, TF over GST control)		1.06 fold enrichment (6-mer frequency, TF over GST control)	
AACGTA	1.06 fold enrichment (6-mer frequency, TF over GST control)	1.05 fold enrichment (6-mer frequency, TF over GST control)	1.02 fold enrichment (6-mer frequency, TF over GST control)	1.04 fold enrichment (6-mer frequency, TF over GST control)	1.02 fold enrichment (6-mer frequency, TF over GST control)	1.01 fold enrichment (6-mer frequency, TF over GST control)		1.11 fold enrichment (6-mer frequency, TF over GST control)	
CACCTC	1.12 fold enrichment (6-mer frequency, TF over GST control)	1.15 fold enrichment (6-mer frequency, TF over GST control)	1.2 fold enrichment (6-mer frequency, TF over GST control)	1.17 fold enrichment (6-mer frequency, TF over GST control)	1.2 fold enrichment (6-mer frequency, TF over GST control)	1.27 fold enrichment (6-mer frequency, TF over GST control)	1.1 fold enrichment (6-mer frequency, TF over GST control)	1.09 fold enrichment (6-mer frequency, TF over GST control)	
